Eight compounds from PubChem BioAssay (EPA / NIEHS) can be followed below.

Inconclusive results are not listed. Activity calls are given as the source filed them. How the source made its calls, unless noted: active means hit-call score of the fitted dose curve at least 0.9, where 1 is the maximum; inactive means score below 0.9.

The target of experiment [1] is Paired box protein Pax-6 (Homo sapiens) (UniProt P26367). As to the kind of experiment: ATG_Pax6_CIS: Attagene CIS-FACTORIAL HepG2 Assay for human Paired Box 6 (PAX6) (AID 2282956). To be noted: HepG2 CIS-FACTORIAL PAX6 reporter transcription, RNA readout; actives raise or lower the signal. Summed up:
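Transient MRTU transfection of HepG2 → compound exposure 24 h → TriZol RNA, oligo(dT) RT → PCR, 6-FAM primer extension, HpaI cut → capillary electrophoresis; activity fitted both directions against DMSO.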

Experiment [2] in a line: ATG_PXRE_CIS: Attagene CIS-FACTORIAL HepG2 Assay for human Pregnane X Receptor Element (PXRE) (AID 2282957). To be noted: HepG2 Attagene CIS-FACTORIAL PXRE reporter, mRNA; actives raise or lower the signal. The method, boiled down: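 Cells: HepG2, transiently transfected reporter units under cis promoter control. Exposure: 24 h. Detection: reporter mRNA via RT-PCR/CE fluorescence; bidirectional fitting, DMSO-referenced.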

Experiment [3] can be described thus: ATG_PPRE_CIS: Attagene CIS-FACTORIAL HepG2 Assay for human Peroxisome Proliferator-activated Response Element (PPRE) (AID 2282958). To be noted: HepG2 PPRE cis-element reporter, Attagene transcription factor profiling; actives raise or lower the signal. The method, boiled down: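 Transcript-level reporter induction in transfected HepG2 cells after 24 h chemical exposure, quantified by fluorescence from RT-PCR products separated by capillary electrophoresis.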

The nature of experiment [4]: ATG_RORE_CIS: Attagene CIS-FACTORIAL HepG2 Assay for human RAR-related Orphan Receptor Element (RORE) (AID 2282959). To be noted: HepG2 Attagene cis-factorial RORE reporter, mRNA; actives raise or lower the signal. Summed up: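 Multiplexed reporter assay measuring mRNA induction from a cis promoter element in transiently transfected HepG2 cells after 24 h treatment. Detection via RT-PCR and capillary electrophoresis fluorescence; DMSO serves as baseline.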

Experiment [5] can be described thus: ATG_Sox_CIS: Attagene CIS-FACTORIAL HepG2 Assay for human SRY-box transcription factor (SOX) (AID 2282960). To be noted: HepG2 Attagene cis-factorial SOX reporter, mRNA; actives raise or lower the signal. Summed up: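 Cells were transfected with reporter constructs under cis-regulatory promoters, then exposed to chemicals for 24 h. Reporter transcripts were quantified by fluorescence after RT-PCR and capillary electrophoresis; activity was fitted in both directions against DMSO.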

Experiment [6] concerns the target Transcription factor Sp1 (Homo sapiens) (UniProt P08047). As to the kind of experiment: ATG_Sp1_CIS: Attagene CIS-FACTORIAL HepG2 Assay for human Specificity Protein 1 (Sp1) (AID 2282961). To be noted: HepG2 Sp1 cis-reporter transcription, actives raise or lower the signal. The method, boiled down:
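Measures mRNA induction of an Sp1-linked reporter in HepG2 cells 24 h post-dosing. Multiplexed reporters read by RT-PCR and capillary electrophoresis; DMSO serves as negative control and baseline.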

The nature of experiment [7]: ATG_SREBP_CIS: Attagene CIS-FACTORIAL HepG2 Assay for human Sterol Regulatory Element Binding (SREBP) (AID 2282962). To be noted: HepG2 Attagene cis-factorial SREBP reporter, mRNA; actives raise or lower the signal. Summed up:
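Transfected HepG2 (cis-regulated reporter library, endogenous TFs) → compound 24 h → total RNA → oligo(dT) RT → reporter-specific PCR → FAM primer extension, HpaI cut → CE fluorescence. Fit bidirectional vs DMSO.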

Experiment [8] addresses Signal transducer and activator of transcription 3 (Homo sapiens) (UniProt P40763). Nature of the experiment: ATG_STAT3_CIS: Attagene CIS-FACTORIAL HepG2 Assay for human Signal Transducer and Activator of Transcription 3 (STAT3) (AID 2282963). To be noted: HepG2, Attagene cis-factorial STAT3 reporter transcription; actives raise or lower the signal. Summed up:
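After a 24 h compound incubation, total RNA from MRTU-transfected HepG2 cells was converted to cDNA and reporter sequences PCR-amplified, labelled and profiled by capillary electrophoresis. Gain and loss of signal were referenced to DMSO.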

A short description of experiment [9]: ATG_TA_CIS: Attagene CIS-FACTORIAL HepG2 Assay for human TA Basal Promoter (AID 2282964). To be noted: HepG2 Attagene CIS-factorial TA basal promoter reporter; actives raise or lower the signal. The method, boiled down:
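Cis-factorial format in HepG2: reporters report endogenous factors, not chimeric Gal4 fusions. After 24 h treatment, reporter transcripts were measured by RT-PCR-capillary electrophoresis fluorescence, analysed bidirectionally versus DMSO.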

The nature of experiment [10]: ATG_TCF_b_cat_CIS: Attagene CIS-FACTORIAL HepG2 Assay for human T-Cell-Factor with beta-catenin (TCF/b-cat) (AID 2282965). To be noted: HepG2 TCF/beta-catenin cis-reporter transcription, actives raise or lower the signal. Summed up: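 Endogenous transcription factor activity is captured through cis-promoter reporter constructs transiently introduced into human HepG2 liver cells. Induced reporter mRNA is measured after 24 h and fitted bidirectionally relative to DMSO.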

Experiment [11] in a line: ATG_TAL_CIS: Attagene CIS-FACTORIAL HepG2 Assay for human TAL Basal Promoter (AID 2282966).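 Further: background control endpoint measuring basal TAL promoter reporter mRNA not a specific factor.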 To be noted: HepG2 Attagene cis-factorial TAL promoter reporter; actives raise or lower the signal. The method, boiled down: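 RT-PCR plus capillary electrophoresis quantifies reporter mRNA induction in transiently transfected HepG2 cells after 24 h chemical treatment. DMSO serves as negative control and baseline for bidirectional fitting.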

Experiment [12] can be described thus: ATG_TGFb_CIS: Attagene CIS-FACTORIAL HepG2 Assay for human Transforming Growth Factor (TGF) (AID 2282967). To be noted: HepG2 Attagene CIS TGFb reporter, mRNA transcription; actives raise or lower the signal. The method, boiled down: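 Multiplexed cis-reporter HepG2 system, 24 h treatment; mRNA induction read by fluorescence after RT-PCR and CE; DMSO negative control, bidirectional curve fitting.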

Experiment [13] is described as follows: ATG_VDRE_CIS: Attagene CIS-FACTORIAL HepG2 Assay for human Vitamin D Receptor Element (VDRE) (AID 2282968). To be noted: HepG2 VDRE cis-reporter transcription, actives raise or lower the signal. The method, boiled down:
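In transiently transfected HepG2 liver cells, gain or loss of reporter mRNA after 24 h exposure is scored relative to DMSO, using fluorescence detection by capillary electrophoresis of RT-PCR products.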

Experiment [14] deals with Estrogen receptor (Homo sapiens) (UniProt P03372). Nature of the experiment: ATG_ERa_TRANS: Attagene TRANS-FACTORIAL HepG2 Assay for human Estrogen Receptor alpha (ERa) (AID 2282970; active means hit-call score of the fitted dose curve at least 0.9, where 1 is the maximum). To be noted: HepG2 Attagene TRANS ERa GAL4 reporter, mRNA. The method, boiled down: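 Cells: HepG2, transiently transfected. Construct: GAL4-UAS reporter units regulated by exogenous NR-Gal4 chimeras. Time: 24 h. Detection: reporter mRNA by RT-PCR, capillary electrophoresis, fluorescence. Baseline: DMSO, upward fitting.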

For experiment [15], the target named is X-box-binding protein 1 (Homo sapiens) (UniProt P17861). As to the kind of experiment: ATG_Xbp1_CIS: Attagene CIS-FACTORIAL HepG2 Assay for human X-box Binding Protein 1 (XBP1) (AID 2282972). To be noted: HepG2 XBP1 cis-element reporter, Attagene multiplex; actives raise or lower the signal. The method, boiled down:
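HepG2, transient MRTU transfection (cis-promoter driven), 24 h compound exposure. Total RNA → oligo(dT) RT → PCR → 6-FAM labeling → HpaI cut → CE. Bidirectional fit vs DMSO.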

The nature of experiment [16]: ATG_M_19_TRANS: Attagene TRANS-FACTORIAL HepG2 Assay for M19 Transcription Factor (Internal Marker) (AID 2282974; active means hit-call score of the fitted dose curve at least 0.9, where 1 is the maximum). To be noted: HepG2 Attagene TRANS-FACTORIAL M19 internal marker reporter. The method, boiled down: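 After transfection of HepG2 with GAL4-UAS-driven reporter constructs, cells are dosed for 24 h. Total RNA is reverse-transcribed, reporter sequences PCR-amplified and labelled, then HpaI-digested and sized by capillary electrophoresis.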

Experiment [17] in a line: ATG_GAL4_TRANS: Attagene TRANS-FACTORIAL HepG2 Assay for GAL4 (Internal Marker) (AID 2282976; active means hit-call score of the fitted dose curve at least 0.9, where 1 is the maximum). To be noted: HepG2 Attagene TRANS GAL4 internal marker reporter. Summed up: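 In transfected human HepG2 liver cells dosed 24 h, GAL4 reporter mRNA serves as a baseline marker. Detection by RT-PCR with fluorescent capillary electrophoresis, activity fitted upward relative to DMSO.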

Experiment [18] concerns the target Nuclear receptor subfamily 1 group I member 3 (Homo sapiens) (UniProt Q14994). As to the kind of experiment: ATG_CAR_TRANS: Attagene TRANS-FACTORIAL HepG2 Assay for human Constitutive Androstane Receptor (CAR) (AID 2282969; active means hit-call score of the fitted dose curve at least 0.9, where 1 is the maximum;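 further: activators raise reporter mRNA above DMSO so AC50 marks induction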). To be noted: HepG2 Attagene TRANS-FACTORIAL CAR reporter. Summed up:
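Readout is reporter mRNA induction, quantified by fluorescent primer extension and capillary electrophoresis after RT-PCR. Cells were HepG2 transiently carrying chimeric NR-Gal4 constructs with GAL4-UAS reporters, treated for 24 h; activity scored upward from DMSO.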

Experiment [19] concerns the target Steroid hormone receptor ERR1 (Homo sapiens) (UniProt P11474). As to the kind of experiment: ATG_ERRa_TRANS: Attagene TRANS-FACTORIAL HepG2 Assay for human Estrogen-Related Receptor alpha (ERRa) (AID 2282971; active means hit-call score of the fitted dose curve at least 0.9, where 1 is the maximum). To be noted: HepG2 Attagene TRANS reporter, ERRa transactivation. Summed up: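 Reporter transcripts from ERRa-Gal4 chimera activity measured in transiently transfected human HepG2 cells 24 hours after dosing, using RT-PCR with 6-FAM primer extension, HpaI digestion and capillary electrophoresis; DMSO is baseline.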

Paired box protein Pax-6 (Homo sapiens), sequence (P26367 whole entry, looked up): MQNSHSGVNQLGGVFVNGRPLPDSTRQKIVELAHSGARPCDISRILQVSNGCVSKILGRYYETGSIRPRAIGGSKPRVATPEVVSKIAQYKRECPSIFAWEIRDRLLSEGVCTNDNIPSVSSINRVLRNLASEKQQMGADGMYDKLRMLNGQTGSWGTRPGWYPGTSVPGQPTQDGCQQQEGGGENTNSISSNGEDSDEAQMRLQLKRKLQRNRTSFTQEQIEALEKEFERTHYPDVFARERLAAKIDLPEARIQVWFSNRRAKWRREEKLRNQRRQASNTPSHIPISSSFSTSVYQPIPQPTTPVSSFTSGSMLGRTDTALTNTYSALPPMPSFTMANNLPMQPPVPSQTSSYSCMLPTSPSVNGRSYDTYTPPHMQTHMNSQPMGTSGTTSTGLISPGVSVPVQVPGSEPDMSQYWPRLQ
Estrogen receptor (Homo sapiens), sequence (P03372 whole entry, looked up, the tested form may be a part): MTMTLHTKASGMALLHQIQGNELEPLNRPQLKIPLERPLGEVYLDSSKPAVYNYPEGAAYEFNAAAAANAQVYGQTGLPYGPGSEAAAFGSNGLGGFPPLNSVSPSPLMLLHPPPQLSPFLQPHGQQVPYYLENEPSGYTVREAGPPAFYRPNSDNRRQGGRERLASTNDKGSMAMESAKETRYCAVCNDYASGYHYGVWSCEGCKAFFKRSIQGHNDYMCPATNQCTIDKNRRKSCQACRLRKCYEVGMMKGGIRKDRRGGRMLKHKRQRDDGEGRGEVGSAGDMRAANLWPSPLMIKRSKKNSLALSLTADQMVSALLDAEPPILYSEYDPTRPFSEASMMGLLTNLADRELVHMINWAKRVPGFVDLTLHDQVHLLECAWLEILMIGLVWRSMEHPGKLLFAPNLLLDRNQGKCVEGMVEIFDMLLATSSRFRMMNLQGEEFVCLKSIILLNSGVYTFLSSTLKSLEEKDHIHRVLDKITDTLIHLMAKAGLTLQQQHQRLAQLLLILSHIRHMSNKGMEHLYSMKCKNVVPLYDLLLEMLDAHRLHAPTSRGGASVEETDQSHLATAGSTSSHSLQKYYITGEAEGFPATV
Steroid hormone receptor ERR1 (Homo sapiens), sequence (P11474 whole entry, looked up, the tested form may be a part): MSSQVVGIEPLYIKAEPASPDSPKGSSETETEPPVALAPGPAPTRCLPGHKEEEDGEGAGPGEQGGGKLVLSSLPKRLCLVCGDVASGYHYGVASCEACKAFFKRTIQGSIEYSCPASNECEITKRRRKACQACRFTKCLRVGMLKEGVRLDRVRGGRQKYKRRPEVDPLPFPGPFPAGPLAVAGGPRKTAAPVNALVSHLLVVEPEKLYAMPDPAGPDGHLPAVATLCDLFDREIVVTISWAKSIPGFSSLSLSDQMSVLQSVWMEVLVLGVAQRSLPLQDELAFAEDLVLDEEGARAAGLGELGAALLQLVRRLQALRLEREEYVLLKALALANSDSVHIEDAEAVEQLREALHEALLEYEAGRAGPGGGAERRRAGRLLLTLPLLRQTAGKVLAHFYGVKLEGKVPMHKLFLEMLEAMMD
X-box-binding protein 1 (Homo sapiens), sequence (P17861 whole entry, looked up): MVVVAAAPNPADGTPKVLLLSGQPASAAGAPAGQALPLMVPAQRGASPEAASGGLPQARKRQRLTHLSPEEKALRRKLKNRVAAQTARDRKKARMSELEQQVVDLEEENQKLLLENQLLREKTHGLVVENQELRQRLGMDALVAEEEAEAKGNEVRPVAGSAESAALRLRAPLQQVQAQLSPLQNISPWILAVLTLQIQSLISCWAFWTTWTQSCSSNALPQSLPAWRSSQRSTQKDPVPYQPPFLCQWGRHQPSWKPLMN
Signal transducer and activator of transcription 3 (Homo sapiens), sequence (P40763 whole entry, looked up): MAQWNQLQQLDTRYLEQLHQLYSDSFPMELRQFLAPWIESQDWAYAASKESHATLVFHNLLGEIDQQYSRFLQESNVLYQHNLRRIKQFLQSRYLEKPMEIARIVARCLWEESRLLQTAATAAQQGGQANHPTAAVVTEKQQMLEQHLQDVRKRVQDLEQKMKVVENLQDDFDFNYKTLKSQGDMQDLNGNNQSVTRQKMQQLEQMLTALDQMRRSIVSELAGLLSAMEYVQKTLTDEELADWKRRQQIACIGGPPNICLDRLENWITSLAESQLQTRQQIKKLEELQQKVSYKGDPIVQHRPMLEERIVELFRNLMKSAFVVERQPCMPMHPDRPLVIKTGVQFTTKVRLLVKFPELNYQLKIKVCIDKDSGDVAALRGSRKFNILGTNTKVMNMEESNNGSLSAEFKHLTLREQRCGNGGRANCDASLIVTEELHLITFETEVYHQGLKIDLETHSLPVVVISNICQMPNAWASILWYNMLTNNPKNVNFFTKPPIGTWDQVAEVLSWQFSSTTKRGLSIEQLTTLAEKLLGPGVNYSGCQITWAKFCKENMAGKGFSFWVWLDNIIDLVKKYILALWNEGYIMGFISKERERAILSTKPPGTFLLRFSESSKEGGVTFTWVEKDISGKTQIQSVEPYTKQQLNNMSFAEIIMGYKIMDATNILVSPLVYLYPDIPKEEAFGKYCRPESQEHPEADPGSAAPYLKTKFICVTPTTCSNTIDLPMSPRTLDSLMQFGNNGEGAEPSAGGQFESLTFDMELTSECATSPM
Transcription factor Sp1 (Homo sapiens), sequence (P08047 whole entry, looked up): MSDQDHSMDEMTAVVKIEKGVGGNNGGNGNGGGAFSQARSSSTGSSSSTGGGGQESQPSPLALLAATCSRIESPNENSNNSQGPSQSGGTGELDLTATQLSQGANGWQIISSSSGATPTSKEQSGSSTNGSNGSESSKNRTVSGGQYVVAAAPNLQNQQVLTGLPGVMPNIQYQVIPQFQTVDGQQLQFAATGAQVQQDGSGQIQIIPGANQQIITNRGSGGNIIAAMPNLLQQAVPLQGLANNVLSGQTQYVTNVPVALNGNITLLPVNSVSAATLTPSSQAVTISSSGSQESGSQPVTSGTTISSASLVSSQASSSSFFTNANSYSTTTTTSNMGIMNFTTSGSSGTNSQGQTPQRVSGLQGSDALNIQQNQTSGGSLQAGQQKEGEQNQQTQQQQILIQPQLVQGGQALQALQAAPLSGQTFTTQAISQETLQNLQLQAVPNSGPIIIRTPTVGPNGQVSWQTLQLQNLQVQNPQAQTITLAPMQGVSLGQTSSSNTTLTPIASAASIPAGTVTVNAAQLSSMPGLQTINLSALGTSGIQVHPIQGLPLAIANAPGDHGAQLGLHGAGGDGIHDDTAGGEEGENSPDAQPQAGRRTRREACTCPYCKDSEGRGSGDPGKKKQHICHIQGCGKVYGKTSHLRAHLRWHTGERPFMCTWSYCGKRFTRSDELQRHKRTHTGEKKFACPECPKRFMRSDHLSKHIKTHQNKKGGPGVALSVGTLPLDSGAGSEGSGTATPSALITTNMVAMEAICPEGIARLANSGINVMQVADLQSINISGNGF
Nuclear receptor subfamily 1 group I member 3 (Homo sapiens), sequence (Q14994 whole entry, looked up, the tested form may be a part): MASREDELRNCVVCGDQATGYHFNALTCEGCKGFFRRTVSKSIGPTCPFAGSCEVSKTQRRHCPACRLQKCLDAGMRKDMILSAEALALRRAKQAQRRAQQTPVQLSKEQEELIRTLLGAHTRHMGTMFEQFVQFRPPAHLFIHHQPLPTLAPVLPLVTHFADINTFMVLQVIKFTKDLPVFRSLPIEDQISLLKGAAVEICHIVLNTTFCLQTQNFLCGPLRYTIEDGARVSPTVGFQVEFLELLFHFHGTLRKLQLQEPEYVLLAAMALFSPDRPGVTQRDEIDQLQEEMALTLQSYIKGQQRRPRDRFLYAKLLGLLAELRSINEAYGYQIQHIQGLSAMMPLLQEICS

For `CCCCOCCOC(=O)COc1nc(Cl)c(Cl)cc1Cl`, the result in [1], in experiment [2], in experiment [3], in [4], in experiment [5] and in experiment [6] was inactive. The outcome in [7], in experiment [8], in experiment [9], in experiment [10], in experiment [11] and in [12] was inactive. Further, the compound was called inactive in [13], in experiment [14], in experiment [15] and in [16].

Take `CCCc1ccc(OC)cc1`: the compound was called inactive in experiment [1], in [2], in [3], in [4], in [5] and in [6]. For the same compound, the call in experiment [7], in experiment [8], in [9], in [10], in experiment [11] and in experiment [12] was inactive. Besides, the result in experiment [13], in experiment [14], in experiment [15], in experiment [16] and in experiment [17] was inactive.

In general, AC50 refers to the concentration giving half of the maximal activity seen. With `C=CCOCC(O)CCl` (configuration not stated), the result in experiment [1], in experiment [3], in experiment [4], in experiment [5], in experiment [6] and in experiment [7] was inactive. In addition, the compound was called inactive in experiment [8], in experiment [9], in experiment [10], in experiment [11], in experiment [12] and in experiment [14]. Further, the call in experiment [15] and in experiment [17] was inactive. In addition, the AC50 in [2] was 35.5 µM (active); in experiment [13] it was 34.8 µM (active).

Turning to `CCC(C)(C)C1CCCCC1OC(C)=O` (configuration not stated), the outcome in experiment [1], in experiment [3], in experiment [4], in experiment [5], in experiment [6] and in experiment [7] was inactive. The result in experiment [8], in experiment [9], in experiment [10], in experiment [11], in experiment [12] and in experiment [13] was inactive. The compound was classed as inactive in experiment [18], in experiment [14], in experiment [19], in experiment [15] and in [17]. Also, the AC50 in experiment [2] was 27.2 µM (active).

On to `CCC(Cc1ccccc1)(C(=O)c1ccc(N2CCOCC2)cc1)N(C)C` (configuration not stated), for which the AC50 in experiment [1] was 42 µM (active); in experiment [2], 1.7 µM (active); in experiment [4], 21.4 µM (active); in experiment [9], 30.2 µM (active); in [10], 49.8 µM (active); in experiment [11], 23.5 µM (active). The AC50 in [13] was 6.85 µM (active); in [14] it was 1.03 µM (active). The compound was classed as inactive in [3], in experiment [5], in [6], in experiment [7], in experiment [8] and in [12]. In addition, the compound was classed as inactive in experiment [19], in experiment [15] and in experiment [16].

Take `Cc1ccc(C(C)c2ccc(C)c(C)c2)cc1C`: the outcome in experiment [1], in [3], in experiment [4], in experiment [5], in experiment [8] and in [9] was inactive. Moreover, the compound was classed as inactive in experiment [10], in experiment [12], in experiment [13], in experiment [18], in [14] and in experiment [16]. The AC50 in experiment [2] is 3.88 µM (active); in [6] it was 100 µM (active); in experiment [7], 147 µM (active); in experiment [11], 123 µM (active).

As for `c1ccc(CNCc2ccccc2)cc1`, the compound was classed as inactive in experiment [1], in [3], in experiment [4], in experiment [5], in experiment [6] and in [7]. Also, the compound was called inactive in experiment [8], in [9], in experiment [10], in [11], in [12] and in [13]. Also, the outcome in experiment [14], in experiment [15] and in experiment [17] was inactive. Also, the concentration at half-maximal activity (AC50) in [2] is 36 µM (active).

As to `C=CC=CC=CCCCCC`, the outcome in experiment [1], in experiment [3], in [4], in experiment [5], in experiment [6] and in experiment [7] was inactive. Further, the result in experiment [8], in [9], in experiment [10], in [11], in experiment [12] and in experiment [13] was inactive. In addition, the compound was called inactive in experiment [14], in experiment [19] and in experiment [15]. Further, the AC50 in [2] was 6.94 µM (active).
